Source: ChEMBL document CHEMBL3988442, “University of Dundee, Small-Polar-MMV Screening Library” (2021)
About 13,000 (27%) of roughly 48,000 compounds showed an effect of 50% or more. The list shows a part of the results.

The compounds below were run on Wolbachia pipientis (assay: Anti-Wolbachia Cell-Based Screen). Conditions: 5 µM.
Assay type: functional
Set-up: scale not given: in the data most compounds retested in dose-response had high values

Row | SMILES | Percent Effect [%]
1 | CCCn1nc2c(cc1=O)CN(CCCS(N)(=O)=O)CC2 | -2.42
2 | CN(Cc1ccc(F)cc1)C(=O)CN1CCCCC1Cn1cncn1 (stereo unspecified) | -13.17
3 | Cc1cnn(CC2CCCN2CC(=O)N(C)Cc2cnn(C)c2)c1 (stereo unspecified) | -0.6585
4 | CCc1nc(CN2CCCC(NCCn3cncn3)C2)no1 (stereo unspecified) | 25.84
5 | c1cnn(Cc2ccc(CN3CCC4(CCNCC4)C3)cc2)c1 | 15.29
6 | CCc1nc(NS(=O)(=O)c2cc(C)ccc2Br)no1 | -0.5408
7 | CCNc1nc(-c2cccnc2)c(-c2ccnc(NS(C)(=O)=O)n2)s1 | 73.47
8 | CCOc1ccc(S(=O)(=O)Nc2cnc(OC)nc2OC)cc1 | -50.06
9 | O=C(NCc1ccco1)[C@H]1CC[C@@H]2[C@@H](CCN2Cc2nccs2)O1.O=C(O)C(F)(F)F | 5.491
10 | CCc1cnccc1C(=O)NC1CCN(C(=O)OC)CC1 | 94.08
11 | Cn1[nH]c(C2CCC2)c(-c2ccc3c(c2)OCO3)c1=N | 9.847
12 | CC(C)(C)c1oc(C(N)=O)cc1CN1CCCCC1CN1CCOCC1 (stereo unspecified) | -21.84
13 | CCc1nc(CN2CCN(C(=O)c3cc(C)no3)CC2)cs1 | 6.247
14 | CCc1nc(C)c(CN2CCN(c3ncnc4scc(C)c34)CC2)[nH]1 | -4.164
15 | Cc1cc(-c2nn(C)c(Cl)c2CN2CCOCC(O)C2)no1 (stereo unspecified) | 7.686
16 | CC(Oc1ccccc1C(F)(F)F)C(=O)NCCNC(=O)C1CC1 (stereo unspecified) | -69.67
17 | Cc1cc(C(=O)N2CC[C@H]3[C@H](C[C@@H](CN4CCCC4)N3C)C2)c(C)o1.O=C(O)C(F)(F)F.O=C(O)C(F)(F)F | 132.6
18 | CCN(CC)CC(=O)Nc1ccc(-n2ccc(C(N)=O)n2)cc1 | -9.684
19 | Cc1cnn(CC(C)NCc2ccc(S(C)(=O)=O)cc2)c1 (stereo unspecified) | 4.95
20 | O=C(C1CC1)N1CCC(O)(CN2CCN(c3ccccc3)CC2)C1 (stereo unspecified) | 101.1
21 | CCCNC(=O)c1sc(Nc2ccc(Cl)cn2)nc1C | 11.67
22 | Cc1ccc(N2CCCC(NCC(=O)Nc3cc(C)no3)C2)nn1 (stereo unspecified) | 8.409
23 | Cc1ncnc(NCC(C)N(C)c2ccccc2)c1C (stereo unspecified) | -9.709
24 | COc1ccc(Br)cc1CCC(=O)N1CCSCC1 | -8.265
25 | CC(Cc1ccco1)NC(=O)Nc1ccc(S(C)(=O)=O)nc1 (stereo unspecified) | -6.327
26 | COCCNC(=O)CCNc1ccc(Cl)cn1 | -1.356

Row | SMILES | Percent Effect [%]
27 | Cc1cccc(CNCc2c(C)nn(C)c2N2CCOCC2)n1 | -8.764
28 | CCc1noc(C)c1C(=O)N1CCN(c2nc(C)cc(OC)n2)CC1 | -4.975
29 | CCc1ccc(CNC(=O)CCc2nnc(-c3ccc(C)s3)o2)nc1 | 18.56
30 | Oc1cc(-c2cccs2)nc(C2CCCN(CC3=CCCOC3)C2)n1 (stereo unspecified) | 158.9
31 | CC(C)(C)CN(CCC#N)C(=O)Cc1ccc(-n2cnnn2)cc1 | -11.58
32 | Cc1ccsc1C(=O)NC1CCS(=O)(=O)c2ccccc21 (stereo unspecified) | 9
33 | Cc1ccc(NC(=O)c2nc(N3CCCCC3)ncc2Cl)cc1I | 14.77
34 | CN(Cc1nnc(-c2ccco2)o1)C1CCCN(c2cccnn2)C1 (stereo unspecified) | 5.287
35 | Cc1noc(C)c1C(=O)N1CCC2(CCc3ccccc3C(=O)N2)C1 (stereo unspecified) | 127.4
36 | Cc1ccc(-c2nc(CN3CCCC3Cn3cc(C)cn3)no2)cc1 (stereo unspecified) | 3.147
37 | COCCN1CCC(NCc2cccc(F)c2)C1 (stereo unspecified) | 4.631
38 | Cc1ccccc1C(=O)NC1CCN(Cc2ncc(C(C)(C)C)o2)CC1 | 19.24
39 | Cc1cc(C(N)=O)ccc1NC(=O)N1CCN(c2cccs2)CC1 | 1.471
40 | COCc1ncc(CN2CC[C@@](C)(O)[C@@H](Cc3ccccc3)C2)cn1 | -1.853
41 | CCn1c(N)nc2cc(C(=O)N3CCCOCC3)cnc21 | -12.44
42 | NC(=O)CN(C(=O)Cc1cccc(C(F)(F)F)c1)C1CCCC1 | 0.7845
43 | Cc1cn[nH]c1C1COCCN1C(=O)c1ccc2[nH]nnc2c1 (stereo unspecified) | 120.8
44 | COc1cccc(N2CC3(CCN(c4ccc(C)nn4)C3)CC2=O)c1 (stereo unspecified) | 3.863
45 | O=C(NCc1ccccc1)N1CCC(Oc2ncccc2Cl)CC1 | 6.296
46 | COCCC1(CNC(=O)NCC2CCC2)CCC1 | -13.86
47 | CCNC(=O)NC1CCC(Oc2ccccc2C#N)CC1 (stereo unspecified) | 4.038
48 | CC(C)N(C(=O)c1csc(-c2ccoc2)n1)C1CCOCC1 | -5.774
49 | CN1CCC(CNC(=O)c2cccc(NC(N)=O)c2)c2ccccc21 (stereo unspecified) | -10.01
50 | CCc1cnc(N)nc1N1CCN(C(C)=O)CC1 | -3.404
51 | O=C(c1sccc1Br)N1CCOCC1 | 7.49
52 | COc1cccc(S(=O)(=O)N2CCn3cnc(COCC4CC4)c3C2)c1 | -6.989

Row | SMILES | Percent Effect [%]
53 | NC1CCN(c2nccn3c(=O)[nH]nc23)CC1 | 124.1
54 | Cc1cc(NC(=O)N2CCOCC2)nn1-c1cccc(Cl)c1 | 1.002
55 | COCCNc1nc(-c2ccc(S(=O)(=O)N3CCCCCC3)cc2)cs1 | -3.577
56 | O=C(NCc1nnc2ccccn12)N1CCc2sccc2C1 | -3.483
57 | Cc1ccc(C(=O)N2CCc3ncc(Cn4cccn4)n3CC2)cn1 | 106.9
58 | CCOc1nnc(CN(CC)CC(=O)Nc2c(F)cccc2F)s1 | 97.11
59 | CCCN(C)c1ccc(C(=O)Nc2c(C)nn(C(C)C)c2C)cc1 | 9.882
60 | COc1cccc(C(O)CNC(=O)CC2CCCCC2)c1 (stereo unspecified) | 1.218
61 | CN(C)CCN1CCN(C)c2nc(-c3ccccc3)ncc2C1=O | 101.9
62 | Cc1nn(C)c2nc(N3CCCC3c3nccs3)sc12 (stereo unspecified) | 105.7
63 | COc1ccccc1N1CCC(CNCc2c(C)nn(C)c2OC)C1 (stereo unspecified) | -29.19
64 | Cc1c(NCc2ccccc2C#N)cccc1-n1cnnn1 | 4.013
65 | O=C(O)C(F)(F)F.O=C(O)C(F)(F)F.c1cncc(COCc2nnc3n2CCN(Cc2ccsc2)C3)c1 | -0.7002
66 | CCc1nnc(C2Cc3ccccc3CN2Cc2cc(C)no2)o1 (stereo unspecified) | -1.172
67 | O=C(NCC1(O)CCSCC1)c1ccoc1 | -3.908
68 | c1ccc(-n2cc(CN3CCCC(Cn4cncn4)C3)nn2)cc1 (stereo unspecified) | 6.927
69 | CCC[C@@H]1CN(S(=O)(=O)c2ccc3[nH]c(=O)[nH]c3c2)C[C@H]1NC(C)=O | -12.43
70 | CCOC(C)c1noc(CN2CCCN(c3ccccn3)CC2)n1 (stereo unspecified) | 3.417
71 | CN1C(=O)CCN(C(=O)C2CC=CC2)c2ccccc21 | 2.91
72 | Cc1cc(CN2CCCC(Cn3cncn3)C2)no1 (stereo unspecified) | 117
73 | COCCCNc1c(-c2ccc(Cl)cc2)c(=O)c1=O | 75.4
74 | CCc1ccc(C2CCCN2C(=O)Cc2ccc(NC(C)=O)cc2)o1 (stereo unspecified) | -1.143
75 | CCN(CC)S(=O)(=O)N1CCCC(c2ccc(C(=O)O)cc2)C1 (stereo unspecified) | -2.613
76 | CC1c2ncc(CN3CCN(C)CC3)n2CCN1Cc1ccccn1.O=C(O)C(F)(F)F.O=C(O)C(F)(F)F.O=C(O)C(F)(F)F.O=C(O)C(F)(F)F (stereo unspecified) | 110.4
77 | Cc1cc(C(=O)N2CCN(c3nc4c(C)cccc4s3)CC2)no1 | 128.5
78 | CCOCC1(CNCc2cc(O)c3cc(C)ccc3n2)CC1 | 1.355

Row | SMILES | Percent Effect [%]
79 | CC(C)[C@H]1CN(Cc2ccccn2)C[C@@H]1NS(=O)(=O)C1CC1 | -5.384
80 | CC(C)c1ncc2c(n1)CN(Cc1nc(-c3ccccn3)no1)CC2 | 114.4
81 | O=C(O)C(F)(F)F.O=C1N(CC2CC2)CCC12CCCN(c1ncc(F)cn1)C2 (stereo unspecified) | 107.4
82 | Cc1cccc(-n2ncc(C(=O)N3CCn4c(C)nnc4C3)c2C)c1 | -8.447
83 | CS(=O)(=O)CCC(=O)N1CCC(c2cccc(F)c2)C1 (stereo unspecified) | -0.1646
84 | NC(=O)N1C[C@H](NC(=O)c2cscn2)[C@@H]2OCCC[C@@H]21 | 101.9
85 | CCN(CC)C1COc2c(cc(Br)c(C)c2Br)C1=O (stereo unspecified) | 114.2
86 | CCn1cc(CN2CCCN(C(=O)CCN3CCCC3=O)CC2)cn1 | 112.3
87 | CN(C)S(=O)(=O)N1CC[C@]2(O)CCN(CCCc3cccnc3)C[C@@H]2C1 | 99.63
88 | O=C(C1CCOCC1)N1CC[C@H]2C[C@@H](c3ccncn3)O[C@@H]2C1 | -5.284
89 | CC(C)[C@H]1CN(S(C)(=O)=O)C[C@@H]1NC(=O)c1ccnc(N)c1 | -108.5
90 | OC(CNc1nc(C2CCCC2)nc2c1CCNCC2)C(F)(F)F (stereo unspecified) | -10.56
91 | CC(C(=O)N(Cc1ccc(F)cc1)CC(F)(F)F)S(C)(=O)=O (stereo unspecified) | 19.96
92 | C=C(C)COc1ccccc1C(=O)N1CCC2(CC1)CN(C)CCN2C | 12.34
93 | CNC(=O)N1CCOCC1c1c(C)nn(C)c1C (stereo unspecified) | -10.34
94 | CC(C)c1cc2c(O)nc(CSCC(=O)NCc3ccncc3)nc2s1 | 17.11
95 | COCC1c2nnn(CC3CC3)c2CCN1C(=O)Cc1cccs1 (stereo unspecified) | 9.028
96 | CC(C)c1noc(CN(CCC2CCCCC2)CC(N)=O)n1 | 116.2
97 | CCn1c(SC)nnc1C1CCN(C(=O)N2CCCC2)CC1 | 139.7
98 | Cn1cc(C(=O)NC2CCN(C(=O)NCC3CCSCC3)CC2)cn1 | -0.1776
99 | Cc1ccccc1CN1C[C@@H]2COC[C@]2(CNC(=O)C2CCC2)C1.O=C(O)C(F)(F)F | 116.7
100 | O=C(Nc1ccccc1)C1=NOC2(CCCN(C(=O)N3CCCC3)C2)C1 (stereo unspecified) | 131.1
101 | O=C1CC(c2ccc(F)c(F)c2)c2snc(C(=O)O)c2N1 (stereo unspecified) | 8.498
